Results filed as inconclusive are left out. Active and inactive are the calls of the source. Unless noted, calls follow the shape of the dose curve; as a rule, active = well fitted curve in the direction sought with a large enough effect in the repeat runs; inconclusive = weak or mixed curves; inactive = no such curve, though single readings can be large; an effect the other way counts as inactive or inconclusive.
Experiments:
[1] = qHTS RealTime-Glo MT Cell Viability Assay in HEK293 cells - 0 hour (AID 1224880); also: top concentration of the series differs between compounds; nearly all actives have a fitted effect of over 45% in size
Outline: (§1)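 qHTS format; HEK293 cells with NanoLuc/prosubstrate reagent, 37 C/5% CO2 for 5 h pre-dosing; compounds 23 nL in DMSO; luminescence at each time point reflects viable cells.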

[2] = A CellTox Green Cytotoxicity Assay to monitor cytotoxicity in HEK293 cells - 32 hour (AID 1224881); also: nearly all actives have a fitted effect of over 40% in size
Outline: (§2)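 Each value comes from one timepoint of a single continuous run in which HEK293 cells with CellTox Green were exposed to compound for up to 40 h at 37 C, dye fluorescence rising with cell death.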

[3] = A CellTox Green Cytotoxicity Assay to monitor cytotoxicity in HepG2 cells - 32 hour (AID 1224883); also: nearly all actives have a fitted effect of over 50% in size
Outline: (§3)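 Continuous culture of HepG2 cells with a membrane-impermeant DNA dye; rising fluorescence marks dead cells. Compound exposure lasted up to 40 h at 37 C, with reads every 8 h from 0 h.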

[4] = A CellTox Green Cytotoxicity Assay to monitor cytotoxicity in HEK293 cells - 8 hour (AID 1224884); also: nearly all actives have a fitted effect of over 35% in size
Outline: as §2

[5] = A CellTox Green Cytotoxicity Assay to monitor cytotoxicity in HEK293 cells - 16 hour (AID 1224888); also: nearly all actives have a fitted effect of over 35% in size
Outline: as §2

[6] = qHTS RealTime-Glo MT Cell Viability Assay in HepG2 cells - 0 hour (AID 1224889); also: nearly all actives have a fitted effect of over 50% in size
Outline: (§4)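 Luminescence read-out: viable HepG2 cells reduce a prosubstrate to a NanoLuc substrate, giving a signal proportional to live cell number. Reads taken at 0, 8, 16, 24, 32 and 40 h of compound exposure at 37 C.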

[7] = A CellTox Green Cytotoxicity Assay to monitor cytotoxicity in HepG2 cells - 8 hour (AID 1224890); also: nearly all actives have a fitted effect of over 45% in size
Outline: as §3

[8] = qHTS assay to identify small molecule antagonists of the estrogen receptor alpha (ER-alpha) signaling pathway using the BG1 cell line in the presence of 0.1 nM 17-beta-estradiol - cell viability counter screen (AID 1259241); also: nearly all actives have a fitted effect of over 40% in size
Outline: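 Cells were plated and left 24 hr, compounds in DMSO were pinned in, 17beta-estradiol was added to 0.1 nM final, and after 22 hr CellTiter-Fluor reagent was added for 30 min before fluorescence was read.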

[9] = qHTS assay to identify small molecule antagonists of the androgen receptor (AR) signaling pathway using the MDA cell line in the presence of 0.5 nM R1881 - cell viability counter screen (AID 1259242); also: nearly all actives have a fitted effect of over 45% in size
Outline: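 Fluorescence from CellTiter-Fluor, which reports protease activity of live cells, was read 30 min after reagent addition to MDA-kb2 cells that had been incubated 16 hr with compound and 0.5 nM R1881.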

[10] = qHTS assay to identify small molecule phospholipidosis (PLD) inducers (AID 1259344; active = well fitted curve in the direction sought with a large enough effect; an effect the other way counts as inactive or inconclusive)
Outline: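 Phospholipidosis is scored by imaging LipidTOX-stained pits in HepG2 cells exposed to compound for 24 h at 37 C; pit counts and integrated intensities per well and per cell serve as outputs.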

[11] = qHTS assay to identify small molecule HDAC inhibitors (AID 1259364); also: top concentration of the series differs between compounds; nearly all actives have a fitted effect of over 45% in size
Outline: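 Endogenous HDAC class I/II activity was measured in wild-type HCT-116 cells by HDAC-Glo luminescence after 2 h compound treatment.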

[12] = qHTS assay to identify small molecule HDAC inhibitors - cell viability counter screen (AID 1259365); also: series mostly up to about 92 µM; nearly all actives have a fitted effect of over 50% in size
Outline: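 Counter screen in wild-type HCT-116 cells: compounds dissolved in DMSO are pin-transferred onto overnight-plated cells and left 2hr at 37C. ATP-based CellTiter-Glo luminescence then measures viable cells.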

[13] = qHTS assay to identify small molecule agonists of the sonic hedgehog signaling (Shh) pathway - cell viability counter screen (AID 1259366); also: nearly all actives have a fitted effect of over 50% in size
Outline: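 Cells are plated at 2,000 per well and left 4hr at 37C, 5% CO2 before compound addition. After 23hr of treatment, CellTiter-Fluor reagent is added for 1hr at 37C and fluorescence is measured.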

[14] = qHTS assay to identify small molecule antagonists of the sonic hedgehog signaling (Shh) pathway - cell viability counter screen (AID 1259367); also: nearly all actives have a fitted effect of over 55% in size
Outline: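 Cells: 3T3 Gli1-Luc, 2,000/well, 4 hr pre-incubation. Compounds in DMSO, then conditioned medium. Incubation 24 hr, 37C, 5% CO2. CellTiter-Fluor at 23 hr, 1 hr, fluorescence.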

[15] = qHTS RealTime-Glo MT Cell Viability Assay in HepG2 cells - 16 hour (AID 1224885); also: nearly all actives have a fitted effect of over 50% in size
Outline: as §4

[16] = qHTS RealTime-Glo MT Cell Viability Assay in HEK293 cells - 24 hour (AID 1224886); also: nearly all actives have a fitted effect of over 50% in size; also: potency is read from the fitted curve at half-maximal effect; as to activity change, negative = cytotoxicity: top concentration of the series differs between compounds
Outline: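 Nonlytic real-time viability readout: viable cells convert prosubstrate to NanoLuc substrate, giving luminescence proportional to live cell number. HEK293, 600 cells/well, compound added after 5 h, continuous culture at 37 C.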

[17] = qHTS RealTime-Glo MT Cell Viability Assay in HEK293 cells - 8 hour (AID 1224887); also: nearly all actives have a fitted effect of over 50% in size; also: potency is read from the fitted curve at half-maximal effect; as to activity change, negative = cytotoxicity: top concentration of the series differs between compounds
Outline: as §1

[18] = target: Estrogen receptor (Homo sapiens) (UniProt P03372); assay: qHTS assay to identify small molecule antagonists of the estrogen receptor alpha (ER-alpha) signaling pathway using the BG1 cell line in the presence of 0.1 nM 17-beta-estradiol (AID 1259244); also: nearly all actives have a fitted effect of over 50% in size; also: potency is read from the fitted curve at half-maximal effect
Chain of Estrogen receptor (Homo sapiens) (P03372 whole entry, looked up): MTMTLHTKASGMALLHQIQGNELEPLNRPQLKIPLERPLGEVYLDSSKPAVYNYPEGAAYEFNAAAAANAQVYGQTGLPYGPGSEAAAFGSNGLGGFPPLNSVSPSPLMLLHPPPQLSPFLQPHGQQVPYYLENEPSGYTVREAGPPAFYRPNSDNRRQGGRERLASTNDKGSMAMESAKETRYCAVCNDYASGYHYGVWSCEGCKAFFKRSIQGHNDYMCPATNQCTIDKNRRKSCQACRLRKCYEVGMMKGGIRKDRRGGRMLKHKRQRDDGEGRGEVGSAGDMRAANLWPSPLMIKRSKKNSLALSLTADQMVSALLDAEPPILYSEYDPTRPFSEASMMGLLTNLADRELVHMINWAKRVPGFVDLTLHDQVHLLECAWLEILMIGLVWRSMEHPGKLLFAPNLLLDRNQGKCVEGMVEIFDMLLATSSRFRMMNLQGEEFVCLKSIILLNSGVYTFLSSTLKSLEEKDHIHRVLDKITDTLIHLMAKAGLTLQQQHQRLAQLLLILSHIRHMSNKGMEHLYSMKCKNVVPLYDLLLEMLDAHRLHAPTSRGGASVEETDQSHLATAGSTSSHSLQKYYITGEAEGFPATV
Outline: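 Quantitative high-throughput screen in VM7Luc4E2 cells: compound plus 0.1 nM E2 (final), 22 h, 37C, 5% CO2; ONE-Glo added, 30 min room temperature, luminescence measured.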

[19] = target: Androgen receptor (Homo sapiens) (UniProt P10275); assay: qHTS assay to identify small molecule antagonists of the androgen receptor (AR) signaling pathway using the MDA cell line in the presence of 0.5 nM R1881 (AID 1259243); also: nearly all actives have a fitted effect of over 50% in size; also: potency is read from the fitted curve at half-maximal effect
Chain of Androgen receptor (Homo sapiens) (P10275 whole entry, looked up): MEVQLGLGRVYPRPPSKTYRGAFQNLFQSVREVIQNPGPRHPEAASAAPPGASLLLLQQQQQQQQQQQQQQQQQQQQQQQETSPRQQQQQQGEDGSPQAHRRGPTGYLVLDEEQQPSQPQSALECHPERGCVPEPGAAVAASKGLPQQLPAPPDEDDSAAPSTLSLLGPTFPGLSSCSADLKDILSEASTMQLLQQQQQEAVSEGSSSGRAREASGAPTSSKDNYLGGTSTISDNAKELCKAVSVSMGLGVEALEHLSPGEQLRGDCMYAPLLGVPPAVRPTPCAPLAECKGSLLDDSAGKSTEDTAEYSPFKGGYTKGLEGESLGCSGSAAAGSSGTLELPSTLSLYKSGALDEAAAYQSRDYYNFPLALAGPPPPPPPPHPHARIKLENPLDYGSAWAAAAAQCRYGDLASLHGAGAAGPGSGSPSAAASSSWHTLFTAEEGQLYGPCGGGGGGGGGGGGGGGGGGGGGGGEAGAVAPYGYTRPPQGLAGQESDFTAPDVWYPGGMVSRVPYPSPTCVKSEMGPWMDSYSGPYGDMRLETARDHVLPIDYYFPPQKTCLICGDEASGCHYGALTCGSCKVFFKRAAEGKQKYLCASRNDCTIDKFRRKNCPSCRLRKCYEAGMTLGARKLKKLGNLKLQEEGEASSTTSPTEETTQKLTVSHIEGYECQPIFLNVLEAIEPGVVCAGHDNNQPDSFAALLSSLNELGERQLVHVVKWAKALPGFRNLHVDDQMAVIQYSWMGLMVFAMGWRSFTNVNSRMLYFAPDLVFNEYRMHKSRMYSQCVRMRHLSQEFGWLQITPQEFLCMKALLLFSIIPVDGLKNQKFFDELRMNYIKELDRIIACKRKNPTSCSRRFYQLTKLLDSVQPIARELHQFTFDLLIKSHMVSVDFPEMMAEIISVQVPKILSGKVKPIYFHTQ
Outline: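 Inhibition of R1881 (0.5 nM final) induced reporter signal was measured in human MDA-kb2 cells; note the MMTV promoter also responds to GR. Exposure lasted 16 hr at 37C.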

[20] = A CellTox Green Cytotoxicity Assay to monitor cytotoxicity in HepG2 cells - 0 hour (AID 1224882); also: nearly all actives have a fitted effect of over 35% in size
Outline: as §3
% is scaled to controls: 0 for no effect and ±100 for the full control effect.

O=C(O)CN(CCN(CC(=O)O)CC(=O)O)CCN(CC(=O)O)CC(=O)O
inactive: activity change, negative = cytotoxicity [1] 6.1% [at 15.8 µM] | cytotoxicity increase [2] 18.1% [at 15.8 µM] | cytotoxicity increase [3] 22% [at 15.8 µM] | cytotoxicity increase [4] 18.1% [at 15.8 µM] | activity change [5] 12.4% [at 15.8 µM, active compounds read high] | activity change, negative = cytotoxicity [6] -4.51% [at 15.8 µM] | cytotoxicity increase [7] 26.9% [at 15.8 µM] | activity change, negative = cytotoxicity [8] -1.86% [at 19 µM] | viability change, negative = cytotoxic [9] 3.41% [at 19 µM] | outcome [10] | activity change, negative = inhibition [11] 3.25% [at 19 µM] | activity change, negative = cytotoxicity [12] 3.61% [at 19 µM] | viability change, negative = cytotoxic [13] -18.4% [at 19 µM] | viability change, negative = cytotoxic [14] -7.04% [at 19 µM]

CCCc1c2oc(C(=O)O)cc(=O)c2cc2c(=O)cc(C(=O)O)n(CC)c12
inactive: outcome [1] | Potency [3] | outcome [15] | Potency [16] | Potency [17] | Potency [6] | Potency [7] | Potency [8] | outcome [9] | Potency [18] | outcome [12] | Potency [13] | Potency [14]

CCCCCCCCCC/C=C/C#N
inactive: outcome [1] | Potency [2] | Potency [3] | Potency [4] | outcome [15] | Potency [16] | Potency [17] | Potency [5] | Potency [7] | Potency [8] | outcome [9] | Potency [18] | Potency [11] | outcome [12] | Potency [13] | Potency [14]

CCc1cc2cc(OC)c(OC)cc2c(Cc2ccccc2)n1
inactive: outcome [1] | Potency [2] | Potency [4] | outcome [15] | Potency [5] | Potency [6] | Potency [8] | outcome [9] | Potency [11] | outcome [12] | Potency [13] | Potency [14]
active: Potency [16] 16.9 µM | Potency [17] 16.9 µM | Potency [19] 4.22 µM

COC(=O)N[C@H](C(=O)N[C@@H](Cc1ccccc1)[C@@H](O)CN(Cc1ccc(-c2ccccn2)cc1)NC(=O)[C@@H](NC(=O)OC)C(C)(C)C)C(C)(C)C
inactive: outcome [1] | Potency [2] | Potency [4] | outcome [15] | Potency [16] | Potency [17] | Potency [5] | Potency [8] | outcome [9] | Potency [18] | Potency [11] | outcome [12]

Cc1nc(N)nc(N)c1-c1ccc(Cl)c(Cl)c1
inactive: outcome [1] | Potency [2] | Potency [4] | outcome [15] | Potency [5] | Potency [6] | Potency [7] | Potency [8] | outcome [9] | Potency [11] | outcome [12] | Potency [13] | Potency [14]
active: Potency [18] 13.3 µM

COc1cc(Cl)ccc1Cl
inactive: outcome [1] | Potency [4] | Potency [16] | Potency [17] | Potency [5] | Potency [6] | Potency [7] | Potency [8] | outcome [9] | Potency [11] | outcome [12] | Potency [13] | Potency [14]

CC1=C2[C@H](/C=C(\C)C(=O)O)CC[C@@H](C)[C@H]2CC1
inactive: outcome [1] | Potency [20] | Potency [3] | outcome [15] | Potency [7] | Potency [8] | outcome [9] | Potency [11] | outcome [12]
active: Potency [16] 36 µM | Potency [17] 25.5 µM | Potency [19] 31.8 µM | Potency [18] 63.4 µM

CC(C)NCC(O)COc1ccc(CCOCC2CC2)cc1 (configuration not stated)
inactive: outcome [1] | Potency [2] | Potency [4] | outcome [15] | Potency [16] | Potency [17] | Potency [5] | Potency [6] | Potency [7] | Potency [8] | outcome [9] | outcome [10] | Potency [11] | outcome [12] | Potency [13] | Potency [14]

CN(CCCN1c2ccccc2CCc2ccccc21)CC(=O)c1ccc(Cl)cc1
inactive: outcome [1] | Potency [2] | Potency [4] | outcome [15] | Potency [16] | Potency [17] | Potency [5] | Potency [6] | Potency [7] | Potency [8] | outcome [9] | Potency [18] | Potency [11] | outcome [12] | Potency [13] | Potency [14]

CN(C)CCOc1ccccc1Cc1ccccc1
inactive: outcome [1] | Potency [2] | Potency [4] | outcome [15] | Potency [16] | Potency [17] | Potency [5] | Potency [8] | outcome [9] | Potency [11] | outcome [12] | Potency [13] | Potency [14]

CCCCCOc1ccc(C2SC(=O)NC2=O)cc1OCC (configuration not stated)
inactive: outcome [1] | Potency [2] | Potency [4] | Potency [16] | Potency [17] | Potency [5] | Potency [6] | Potency [8] | outcome [9] | Potency [19] | Potency [18] | outcome [10] | Potency [11] | outcome [12] | Potency [13] | Potency [14]

CCc1nnc(NS(=O)(=O)c2ccc(N)cc2)s1
inactive: outcome [1] | Potency [2] | Potency [3] | Potency [4] | Potency [16] | Potency [17] | Potency [5] | Potency [6] | Potency [7] | Potency [8] | outcome [9] | outcome [10] | Potency [11] | outcome [12] | Potency [13] | Potency [14]

Reference: PubChem BioAssay (Tox21)
